Screens from PubChem BioAssay.
LANA DNA inh – blocks KSHV LANA C-terminal domain binding to DNA; MBP-C-LANA/FAM-LBS DNA binding, fluorescence polarization; inhibition, % at 9 µM; 340,000 tested, 0.078% active; AID 504423;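 active = highest replicate inhibition at or above 60% at 9 µM, even if other replicates fall short; inactive = all replicates below 60% inhibition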;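 note: 0% = neutral control wells and 100% = 4 µM acridine orange control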
Keap1-Nrf2 PPI – Keap1-Nrf2 (human) interaction inhibition | inhibition, % at 9.4 µM | 340,000 tested, 0.15% active | Keap1 Kelch-Nrf2 peptide fluorescence polarization, 1536-well; in the data active = inhibition above about 12%;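 note: human Keap1 Kelch domain with fluorescein labeled Nrf2 9mer peptide probe; 0% = neutral control wells and 100% = peptide positive control; higher means more block of Keap1 binding to Nrf2 peptide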
eLon inh – inhibits E. coli Lon protease; P0A9M0; 360,000 tested, 0.42% active; inhibition, % at 7.94 µM; AID 602123; purified E. coli Lon protease, fluorescence polarization; in the data active = inhibition above about 13%, passing the limit was not always enough;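 note: 0% = enzyme with probe and DMSO and 100% = no enzyme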
EBV gp42 block – inhibitors of Epstein-Barr virus glycoprotein 42 | Q1HVG2 | Fluorescence polarization binding assay, mP read-out | inhibition, % (tested at 21.74 µM) | 220,000 tested, 0.42% active; in the data active = inhibition above about 50%
Target sequence (Q1HVG2 whole entry, looked up): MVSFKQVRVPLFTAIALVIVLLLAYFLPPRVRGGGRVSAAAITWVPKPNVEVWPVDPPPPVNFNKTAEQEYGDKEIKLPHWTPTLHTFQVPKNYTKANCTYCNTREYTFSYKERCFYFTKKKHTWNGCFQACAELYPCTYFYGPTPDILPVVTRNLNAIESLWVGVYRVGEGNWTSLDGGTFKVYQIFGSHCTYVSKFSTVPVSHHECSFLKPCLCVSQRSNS
GLD-1 TGE inh – GLD-1-TGE RNA interaction inhibition (C. elegans). inhibition, % at 5.96 µM. Q17339. 320,000 tested, 0.44% active. purified GLD-1 + fluorescein TGE RNA, fluorescence polarization;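 active = percent inhibition above a per-plate cutoff, the plate mean of test compounds plus 3 SD, cut at about 30% in these data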;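 note: 0% = DMSO wells with GLD-1 and probe and 100% = wells lacking GLD-1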
LANA-H2A inh – blocks KSHV LANA binding to histone H2A/H2B. cell-free LANA-H2A/H2B peptide, fluorescence polarization. inhibition, % (concentration not given with the values). AID 2629. 320,000 tested, 0.6% active. Q9QR71; in the data active = inhibition mostly above about 10%, no sharp cut-off; inactive = mostly below about 6.7%
E coli Lon conf – confirmation of E. coli Lon protease inhibitors; shares compounds with eLon inh; purified E. coli Lon, fluorescence polarization; inhibition, % at 7.94 µM; 1,400 tested, 31% active; AID 602230; in the data active = inhibition above about 16%;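 note: 0% = enzyme with probe and DMSO and 100% = no enzyme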
Starred values were filed as active, the others as inactive. Rows were chosen to be rich in hits. Some 1.5% of all compounds tested hit in one or more screens of this group.

Screening O=S(=O)(Nc1nc2ccccc2nc1N1CCc2ccccc2C1)c1ccc(Cl)cc1 returned LANA DNA inh 1, Keap1-Nrf2 PPI 0, eLon inh -18, EBV gp42 block -2, GLD-1 TGE inh -1 and LANA-H2A inh 2.
Cc1ccc(NC(=O)CSc2nnc(-c3ccco3)c(-c3ccco3)n2)cc1 was read as LANA DNA inh 2, Keap1-Nrf2 PPI 3, eLon inh 161*, EBV gp42 block 7, GLD-1 TGE inh 1, LANA-H2A inh 5 and E coli Lon conf -12.
For O=C1CC(=O)CC(c2ccccc2Cl)C1 the results were LANA DNA inh 2, Keap1-Nrf2 PPI 1, eLon inh 30*, EBV gp42 block -14, GLD-1 TGE inh -2, LANA-H2A inh -1 and E coli Lon conf 2.
Screening CCOc1ccccc1N1CCN(Cc2ccc(Br)s2)CC1 returned LANA DNA inh 1, Keap1-Nrf2 PPI 1, eLon inh 28*, EBV gp42 block -23, GLD-1 TGE inh 9, LANA-H2A inh -4 and E coli Lon conf 11.
Screening Cc1ccc(-c2nnc(SCC(=O)NC3CCCC3)n2C)cc1 returned LANA DNA inh -3, Keap1-Nrf2 PPI -5, eLon inh -8, GLD-1 TGE inh 4 and LANA-H2A inh -1.
`CC(C)N1CCC1(C)C(=O)Nc1nccc2cccnc12` (stereo unspecified) gave eLon inh -2.
For F[B-](F)(F)c1cncc2ccccc12 the results were LANA DNA inh 2, Keap1-Nrf2 PPI 4, eLon inh 42* and E coli Lon conf 38*.
For CC1CCc2nc(NC(=O)C3COc4ccccc4O3)sc2C1 (stereo unspecified) the results were LANA DNA inh 2, Keap1-Nrf2 PPI -6, eLon inh 34*, EBV gp42 block -17, GLD-1 TGE inh -11, LANA-H2A inh 0 and E coli Lon conf 0.
CC(C)(C)c1ccc(CC(=O)N2CCC2(C)C(=O)NS(=O)(=O)c2ccc(Cl)s2)cc1 (stereo unspecified) was read as eLon inh -7.
`Cc1ccccc1OCC(=O)Nc1nc2ccccc2[nH]1` gave LANA DNA inh 0, Keap1-Nrf2 PPI 0, eLon inh 2, EBV gp42 block -3, GLD-1 TGE inh -1 and LANA-H2A inh 11.
Screening CC(C)CCCNc1nc(N2CCOCC2)nc(N2CCOCC2)n1 returned LANA DNA inh 1, Keap1-Nrf2 PPI -2, eLon inh 84*, EBV gp42 block 4, GLD-1 TGE inh 5, LANA-H2A inh 0 and E coli Lon conf 2.
COc1cccc(CNC(=O)[C@@H]2CCCN2C(=O)[C@H]2CCCCN2C(=O)c2cccs2)c1 was read as eLon inh 3.
Cc1ccc(NC(=S)N=Nc2c(O)[nH]c3ccccc23)cc1 was read as LANA DNA inh 0, Keap1-Nrf2 PPI -2, eLon inh 14*, EBV gp42 block -3, GLD-1 TGE inh 0, LANA-H2A inh 0 and E coli Lon conf -13.
Nc1ccccc1N=Nc1ccccc1N was read as LANA DNA inh 3, Keap1-Nrf2 PPI -1, eLon inh 49*, GLD-1 TGE inh 17, LANA-H2A inh -4 and E coli Lon conf 40*.
`COCCN1CN(S(=O)(=O)c2cccc(Cl)c2)c2nc3ccccc3nc21` gave LANA DNA inh 0, Keap1-Nrf2 PPI 0, eLon inh 3, GLD-1 TGE inh 18 and LANA-H2A inh 10.
c1cc(-c2ccoc2)n2ccnc2c1 was read as eLon inh 73* and E coli Lon conf 13.
For CC1CCC(CN2C(Nc3ccccc3)=NC[C@@H]2C)CC1 (stereo partly specified) the results were LANA DNA inh 2, Keap1-Nrf2 PPI -2, eLon inh 0, GLD-1 TGE inh 2 and LANA-H2A inh 0.
`NNC(=O)CCn1c2ccccc2c2ccccc21` gave LANA DNA inh -1, Keap1-Nrf2 PPI 1, eLon inh 21*, EBV gp42 block -16, GLD-1 TGE inh 9, LANA-H2A inh -2 and E coli Lon conf -8.
`Cc1ccc(Nc2nc(=O)c3cc([N+](=O)[O-])ccc3s2)cc1` gave LANA DNA inh 0, Keap1-Nrf2 PPI -5, eLon inh 11, EBV gp42 block 4, GLD-1 TGE inh -1 and LANA-H2A inh -8.
`CCOCCCNC(=O)Cc1ccc(Br)cc1` gave LANA DNA inh 2, Keap1-Nrf2 PPI -5, eLon inh -1, EBV gp42 block -8, GLD-1 TGE inh 1 and LANA-H2A inh 4.
Screening CCOC(=O)C(C)(C)Oc1ccc(Cl)cc1 returned LANA DNA inh 1, Keap1-Nrf2 PPI 0, eLon inh -3, GLD-1 TGE inh 4 and LANA-H2A inh -4.
For O=C(c1cc2ccc([N+](=O)[O-])cc2oc1=O)N1CCOCC1 the results were LANA DNA inh 1, Keap1-Nrf2 PPI -3, eLon inh -2, EBV gp42 block 0, GLD-1 TGE inh -4 and LANA-H2A inh -1.
For CC1(C)CC(=O)C/C(=N/NC(=O)COc2ccc(Cl)cc2Cl)C1 the results were LANA DNA inh 1, Keap1-Nrf2 PPI 2, eLon inh 25*, EBV gp42 block -5, GLD-1 TGE inh 23, LANA-H2A inh 1 and E coli Lon conf 7.
`Cc1ccc(-n2nc(C)c(C(=O)N3CCN(C(=O)c4ccco4)CC3)c2-n2cccc2)cc1` gave LANA DNA inh -1, Keap1-Nrf2 PPI -1, eLon inh -12, GLD-1 TGE inh 2 and LANA-H2A inh -8.
Screening COC(=O)c1ccc(-c2nc(CN3CCN(C(=O)c4ccco4)CC3)c(C)o2)cc1 returned eLon inh 15* and E coli Lon conf -2.
Screening O=S1(=O)N=C(N(CCO)/N=C/c2ccc(Cl)cc2)c2ccccc21 returned LANA DNA inh 2, Keap1-Nrf2 PPI -2, eLon inh -6, GLD-1 TGE inh 3 and LANA-H2A inh 4.
CC1(C)CC(=O)C(C=Nc2ccc(C(=O)c3ccccc3)cc2N=CC2=C(O)CC(C)(C)CC2=O)=C(O)C1 was read as LANA DNA inh 1, Keap1-Nrf2 PPI -7, eLon inh 13*, EBV gp42 block 2, GLD-1 TGE inh 104*, LANA-H2A inh 4 and E coli Lon conf -20.
`C[C@@]12C(=O)Nc3cc(F)ccc3C(=O)N1[C@H]1c3ccccc3OC[C@@H]1[C@@H]2c1ccccc1` gave LANA DNA inh 0, Keap1-Nrf2 PPI 0, eLon inh 0, GLD-1 TGE inh 7 and LANA-H2A inh 2.
Screening Cc1ccc(C(=O)N2CCN(c3ccccc3O)CC2)cc1S(=O)(=O)N1CCCCC1 returned LANA DNA inh 0, Keap1-Nrf2 PPI -4, eLon inh -6, GLD-1 TGE inh 7 and LANA-H2A inh 6.
Screening O=C(O)CCCNc1cc(N2CCN(C(=O)c3ccco3)CC2)c2noc3c2c1C(=O)c1ccccc1-3 returned LANA DNA inh -20, Keap1-Nrf2 PPI -195, eLon inh 26*, GLD-1 TGE inh 99*, LANA-H2A inh 14 and E coli Lon conf 132*.
Cc1ccc(SCCC(=O)Nc2ccccc2C(=O)NC(C)C)cc1 was read as LANA DNA inh 0, Keap1-Nrf2 PPI -2, eLon inh 69*, EBV gp42 block 4, GLD-1 TGE inh 4, LANA-H2A inh 2 and E coli Lon conf 15.
